HT1080-NT tox – kills 2HG-producing HT-1080-NT fibrosarcoma cells. 360,000 compounds, 1.6% hits. Potency, µM (series often up to 46.1 µM), usual class: cytotoxic. HT-1080-NT fibrosarcoma viability, CellTiter-Glo ATP luminescence, 48 h. AID 686970;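 further: NT is the 2HG producing partner of a matched IDH1 knockdown line; nearly all actives have a fitted effect of over 55% in size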
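Luminescent CellTiter-Glo readout after 48 hours of compound exposure at 37 degrees C defined viability of HT-1080-NT cells. Activity was normalized to DMSO wells and cell-free media wells; concentration-response curves were fitted and assigned curve classes.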
IL-1B inflam inh – blocks inflammasome-driven IL-1 beta release. THP-1 LPS/ATP IL-1B secretion, AlphaLISA, 16 h; stronger effect = lower value. activity change, % at 57.5 µM. 360,000 compounds, 4.7% hits. AID 743279; in the data active means activity change below about -50%; inconclusive means mostly about -30% to -49%
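THP-1 cells pretreated 1 hr with compounds (up to 57.5 uM final), then stimulated with LPS (250 ng/mL final) plus ATP (1.25 mM final); secreted IL-1B measured by AlphaLISA after 16 hr, decreased signal indicating inhibition.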
TDP1 cell noCPT – qHTS for Inhibitors of human tyrosyl-DNA phosphodiesterase 1 (TDP1): qHTS in cells in absence of CPT; DT40 Tdp1-/- hTDP1 cells, no CPT, ATP luminescence, 48 h; Potency, µM (doses to about 46.2 µM), actives largely listed as inhibitors; 420,000 compounds, 15% hits; AID 686978, 2013; further: nearly all actives have a fitted effect of over 55% in size
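No-CPT arm: Tdp1-/-;hTDP1 DT40 cells (400/well) plus compounds, incubated ≥48 hr at 37 °C. Readout CellTiter-Glo luminescence.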
DT40 TDP1 CPT – DT40-hTDP1 cell growth loss with CPT; chicken DT40 Tdp1-/-;hTDP1 cells + 20 nM CPT, ATP luminescence, 48 h; Potency, µM (highest dose often 46.2 µM), actives largely listed as inhibitors; 420,000 compounds, 12% hits; further: nearly all actives have a fitted effect of over 55% in size
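Cell growth measured by CellTiter-Glo luminescence after a minimum 48 h, 37 C compound exposure with 20 nM CPT in Tdp1-knockout DT40 cells stably expressing hTDP1, seeded 400/well; qHTS titration format.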
HT1080 IDH1KD tx – toxicity to HT-1080 IDH1 knockdown cells (counter line). Potency, µM (series often up to 46.1 µM), actives largely listed as cytotoxic. 360,000 compounds, 2% hits. AID 686971. HT-1080 IDH1 knockdown viability, ATP luminescence, 48 h
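IDH1KD HT-1080 cells, 750/well, RPMI + 5% FBS; compound pinned after 2 h settling; 48 h, 37 °C; CellTiter-Glo luminescence; % activity normalised to DMSO and no-cell wells; curves fitted, classed by r2 and efficacy.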
Numbers stand for hits; 0 = inactive; ? = inconclusive; - = not tested or not shown; [ ] = remark or other dose. A selection: hits, their analogues and other compounds. The true share with any hit is near 19%. Unless noted, the call rests on the fitted dose curve; in most records, active means well fitted curve in the direction sought with a large enough effect; inconclusive means small, poorly fitted or top-dose-only effect, or another doubt; inactive means no such curve, though single readings can be large; an effect the other way counts as inactive or inconclusive.

SMILES | HT1080-NT tox | IL-1B inflam inh | TDP1 cell noCPT | DT40 TDP1 CPT | HT1080 IDH1KD tx
CC(=O)Nc1ccccc1-c1nc2ccccc2n(C(C)C(=O)Nc2cccc(C)c2C)c1=O (stereo unspecified) | - | - | ? | 21µM | -
Cc1cc(NC(=O)c2ccc(C)s2)n(-c2nc3ccccc3[nH]2)n1 | 0 | 0 | 20.6µM | ? | 0
CCOC(=O)c1c(C)[nH]c(CCC(=O)NCc2ccccc2Cl)c1C | - | - | 21µM | ? | -
CC(C)N(C)S(=O)(=O)c1ccc(Cl)c(C(=O)O)c1 | 0 | 0 | 0 | 0 | 0
OC(CN1C2=NCCN2c2ccccc21)c1ccc(Br)cc1 (stereo unspecified) | 0 | -62 | 21µM | ? | 0
CCOC(=O)CC1(NC(=O)c2cc(COc3cccc(OC)c3)on2)CCCCC1 | 0 | 0 | 10.3µM | 23.1µM | 0
CNCCCCOc1ccc(C(C)(C)C)cc1Cl | 0 | -55.4 | ? | ? | 0
CN(C)c1nc(N2CCOCC2)nc(N(c2ccccc2)c2ccccc2)n1 | 0 | 0 | 0 | 0 | 0
Cc1nc(Nc2nc3c(c(=O)[nH]2)CCC3)nc2ccccc12 | ? | -77.4 | 4.11µM | 5.8µM | ?
CC(=O)NCCC(=O)Nc1cc(S(=O)(=O)N2CCOCC2)ccc1N1CCCC1 | 0 | 0 | 0 | 0 | 0
CCOc1ccc(-c2nc(CN3CCCCC3CCn3cccn3)c(C)o2)cc1 (stereo unspecified) | ? | 0 | 0 | ? | 0
CCCCC(=O)N1CCN(c2nc3ccc(Br)cc3s2)CC1 | ? | -88.4 | 14.6µM | 16.4µM | ?
CC(C)CCNC(=O)c1sc2ccc(S(=O)(=O)N3CCCCC3)cc2c1N | ? | -52 | 21µM | 23µM | 0
N#Cc1cc2cc3c(cc2nc1SCC(=O)N1CCCC1)OCCO3 | 0 | 0 | 0 | 0 | 0
Nc1ccccc1SC(CC(=O)c1ccccc1)c1ccccc1 (stereo unspecified) | ? | 0 | 13µM | ? | ?
CNc1oc(C)nc1S(=O)(=O)c1ccc(C)cc1 | 0 | 0 | 0 | 0 | 0
O=C(c1ccco1)N1CCN(Cc2cc(=O)oc3cc(O)ccc23)CC1 | 0 | 0 | 0 | 0 | 0
CC(=O)Nc1ccc(Nc2nc(C)c([N+](=O)[O-])c(Nc3ccccc3)n2)cc1 | 0 | 0 | 18µM | 23µM | ?
COc1ccccc1Cn1cc(C(=O)c2ccc(C)cc2)c(=O)c2cc(C)ccc21 | - | - | 7.3µM | 5.2µM | -
O=C(Nc1ccc(S(=O)(=O)N2CCOCC2)cc1)c1ccc(Cl)cc1Cl | 0 | 0 | 21µM | ? | 0
CCc1ccc2c(c1)NC(c1cccnc1)=NC(c1ccc(C(C)(C)C)cc1)=N2 | - | - | ? | 18.4µM | -
Sc1nnc(-c2ccc(Cl)cc2)n1Cc1ccccc1 | 0 | 0 | 0 | 0 | 0
C[C@@H]1CN([C@@H](C)CO)S(=O)(=O)c2ccc(Br)cc2O[C@H]1CN(C)Cc1ccccc1F | ? | 0 | 10.3µM | 14.6µM | ?
CC(=O)NC(c1ccccc1)c1nc(/C=C/c2ccccc2)cs1 (stereo unspecified) | 0 | 0 | ? | ? | 0
Cc1nc2c(c(C)nn2-c2ccccc2)c(C)c1CCC(=O)Nc1ccccc1 | - | - | 0 | 0 | -
SMILES | HT1080-NT tox | IL-1B inflam inh | TDP1 cell noCPT | DT40 TDP1 CPT | HT1080 IDH1KD tx
Cc1ccc2cc(CNC(C)c3cccc4ccccc34)c(N3CCC(O)CC3)nc2c1 (stereo unspecified) | - | - | 0 | 0[9.04 µM] | -
O=C(Nc1cccc(Cl)c1Cl)c1csc([C@H]2C[C@H](O)[C@@H](CO)O2)n1 | 0 | 0 | ? | 14.6µM | 0
COc1ccccc1CN1[C@@H](CC(C)=O)c2cc(C(F)(F)F)ccc2S1(=O)=O | 0 | 0 | ? | ? | 0
Cc1ccc2c(c1)C1CN(C)CCC1N2C(=O)COc1ccc(N(C)C(=O)c2ccccc2)cc1 (stereo unspecified) | 0 | 0 | 13µM | 5.17µM | 0
O=C1C(=O)N(C2CCNCC2)CCN1Cc1ccccc1 | - | - | 0 | 0 | -
Cc1ccc2nc(-c3ccccn3)cc(C(=O)N3CCN(c4ncccn4)CC3)c2c1 | 0 | 0 | 13µM | 20.6µM | 0[9.24 µM]
O=C(NNc1ccc(O)cc1)c1ccc(Br)cc1 | ? | 0 | 12µM | 21µM | 4.1µM
CCN(CC)C(=O)CSc1nnc(-c2cc(-c3ccc(Cl)cc3)nc3ccccc23)o1 | 0 | 0 | ? | 0 | 0
C(=Cc1cccnc1)c1ccncc1 | 0 | 0 | ? | 0 | 0
O=C1CCCN1CCc1cccc2ccccc12 | 0 | 0 | ? | ? | 0
O=C(Nc1ccc(Cl)cc1)c1csc([C@@H]2O[C@H](CO)[C@@H](O)[C@H]2O)n1 | ? | 0 | ? | ? | 0
CC(C)n1ncc(N2CCOCC2)c(Cl)c1=O | 0 | 0 | 0 | 0 | 0
Cc1cccc(-c2ccc3[nH]c4c(c3c2)CCN2C[C@@H]([C@H](C)O)[C@@H](N(C)C(=O)Nc3ccc(F)cc3)C[C@@H]42)c1 | 21µM | 0 | 18µM | 16µM | ?
O=C(Nc1ccc(N2CCOCC2)cc1)c1cc2c(s1)CCCC2 | 0 | -79.3 | ? | ? | ?
COc1ccc(CCNC(=O)C2CC(c3ccccc3F)=NO2)cc1 (stereo unspecified) | 0 | 0 | 0 | 0 | 0
